According to publication PMC4336329 (PLoS ONE, 2015):
Out of some 310,000 compounds screened, about 2,200 (0.71%) showed an effect of 50% or more. Effects have a minus sign here. The entries come from a sample that favours strong results as a whole.

target: human ether-à-go-go-related gene (hERG) potassium channel (human, UniProt Q12809); assay: primary screen, population patch clamp on CHO cells stably expressing hERG; higher = less effect of the substance
Procedure: Briefly, Chinese hamster ovary (CHO) cells stably expressing the hERG channel were dislodged from tissue culture flasks and dispensed into PPC plates. […] During the recording, background leak currents were estimated by a 100 ms step to -80 mV from an initial holding potential of -70 mV and subtracted from the subsequent current measurement. The campaign was conducted in two phases using slight differences in recording protocol. In the first phase, the initial voltage pulse used a 100 ms step to -30 mV from a holding potential of -70 mV, a 2 s conditioning step to +25 mV, and a 2 s test step to -30 mV. During the second phase of the screen, the potential during the conditioning step was raised to +45 mV. In both phases of the campaign, a secondary voltage pulse was applied using the same parameters as the second phase initial pulse. The initial and secondary pulses were applied in the absence of compound, and upon application of 1 μM and 10 μM test concentrations. Small molecule effects on hERG current density were quantified by […].

Sequence of human ether-à-go-go-related gene (hERG) potassium channel (Q12809 whole entry, looked up): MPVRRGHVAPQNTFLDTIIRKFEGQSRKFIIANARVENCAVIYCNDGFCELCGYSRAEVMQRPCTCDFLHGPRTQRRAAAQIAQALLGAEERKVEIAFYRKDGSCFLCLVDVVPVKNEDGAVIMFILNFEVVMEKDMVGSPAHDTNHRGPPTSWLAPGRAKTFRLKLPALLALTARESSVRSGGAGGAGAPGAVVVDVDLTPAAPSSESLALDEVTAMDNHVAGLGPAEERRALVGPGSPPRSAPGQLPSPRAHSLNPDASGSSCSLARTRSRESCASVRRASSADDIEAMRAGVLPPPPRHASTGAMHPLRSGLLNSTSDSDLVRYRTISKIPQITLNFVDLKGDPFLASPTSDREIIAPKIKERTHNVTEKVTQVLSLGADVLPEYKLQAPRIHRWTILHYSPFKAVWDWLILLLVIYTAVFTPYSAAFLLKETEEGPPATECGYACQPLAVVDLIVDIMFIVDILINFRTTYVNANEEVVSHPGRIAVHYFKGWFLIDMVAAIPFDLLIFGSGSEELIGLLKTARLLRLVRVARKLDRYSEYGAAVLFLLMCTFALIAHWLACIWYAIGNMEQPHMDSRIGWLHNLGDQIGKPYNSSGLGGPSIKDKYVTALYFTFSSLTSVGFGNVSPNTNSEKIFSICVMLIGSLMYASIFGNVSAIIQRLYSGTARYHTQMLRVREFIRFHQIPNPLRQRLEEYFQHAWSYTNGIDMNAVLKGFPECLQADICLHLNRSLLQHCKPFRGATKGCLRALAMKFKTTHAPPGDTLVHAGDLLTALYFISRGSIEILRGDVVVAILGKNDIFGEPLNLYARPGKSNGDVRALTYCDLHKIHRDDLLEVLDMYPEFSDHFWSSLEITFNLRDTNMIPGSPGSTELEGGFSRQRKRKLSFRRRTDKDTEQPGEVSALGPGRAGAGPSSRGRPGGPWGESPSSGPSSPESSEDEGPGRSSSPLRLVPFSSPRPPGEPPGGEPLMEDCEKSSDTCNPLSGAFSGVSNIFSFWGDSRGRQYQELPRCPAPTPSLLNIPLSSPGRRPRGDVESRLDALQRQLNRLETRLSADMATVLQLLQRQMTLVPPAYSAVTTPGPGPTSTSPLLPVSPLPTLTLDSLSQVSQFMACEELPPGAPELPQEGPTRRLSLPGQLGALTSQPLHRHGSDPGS

| Structure (SMILES) | hERG current change (%, negative = inhibition) at 1uM [%] |
| --- | --- |
| CCOC(=O)c1ccc(NC(=S)N(CCCN2CCN(CC)CC2)Cc2cccs2)cc1 | -40.2 |
| CCCc1[nH]n(-c2ccc([N+](=O)[O-])cc2)c(=O)c1C=NCCc1ccc(OC)c(OC)c1 | 4.23 |
| CCOC(=O)c1oc2ccccc2c1NC(=O)c1ccc(S(=O)(=O)N2CCCC2)cc1 | -6.45 |
| O=C(Oc1coc(CSc2ncccn2)cc1=O)c1ccc(Br)o1 | 11.6 |
| CC(C)c1ccc(CNc2ccc([N+](=O)[O-])cn2)cc1 | 9.11 |
| NNC(=O)c1cncn1-c1ccc(F)cc1 | 12.3 |
| CCOc1ccc2nc(NC(=O)Cc3cccs3)sc2c1 | 6.15 |
| CCN1CCN(P2(=O)C=C(c3ccccc3)OC(c3ccccc3)=C2)CC1 | -86.5 |
| CCOc1ccc(CN2CCN(C/C=C/c3ccc(OC)cc3)CC2CCO)cc1 (stereo not shown) | -77.1 |
| C=CCn1c(SCC(=O)NC(=O)NCC(C)C)nnc1C1CCCCC1 | 13.9 |
| O=C(Nc1c(C(=O)N2CCC(N3CCCCC3)CC2)oc2ccccc12)c1c(F)cccc1F | -5.22 |
| NC(=O)C1(c2ccccc2)CCC(=O)N1c1ccccc1 (stereo not shown) | 14.8 |
| NC(=O)CN1C(=O)NC2(CCCc3sccc32)C1=O (stereo not shown) | 17 |
| O=C(NNC(=O)c1ccc(Cl)c(S(=O)(=O)Nc2ccc(Cl)cc2)c1)c1ccc(=O)[nH]c1 | 14.5 |
| CCOC(=O)N1CCC(NC(=O)C2CCCN(Cc3nc(-c4cccc(C)c4)oc3C)C2)CC1 (stereo not shown) | -24.2 |
| CCCOC(=O)c1ccc(NC(=O)CN(C)Cc2cccs2)cc1 | 11.8 |
| COc1ccccc1C(=O)Nc1ccnn1C1CCN(C(C)CSC)CC1 (stereo not shown) | -10.6 |
| O=C(c1ccncc1)N1CCCC(N2CCN(c3ccc(F)cc3)CC2)C1 (stereo not shown) | -19.9 |
| Cc1cccn2c(=O)c3cc(C(=O)NCCc4ccccc4)c(=N)n(Cc4ccco4)c3nc12 | -35.5 |
| CC(=O)N1CCN(C(=O)c2ccc(OC3CCN(CCc4ccccc4)CC3)cc2)CC1 | 14.6 |
| CCN(CC(=O)NCc1ccc(Cl)cc1)C(=O)/C=C/c1ccc(C#N)cc1 | -52.1 |
| CCNc1nc(CSc2ccccc2)nc2sc(C)c(C)c12 | 6.57 |

| Structure (SMILES) | hERG current change (%, negative = inhibition) at 1uM [%] |
| --- | --- |
| OCCC1CN(Cc2cccn2-c2nccs2)CCN1Cc1ccc(F)c(F)c1 (stereo not shown) | -85 |
| O=C(NCc1cc([N+](=O)[O-])ccc1O)c1cccnc1Sc1ccc(Cl)cc1 | 16.3 |
| COc1ccccc1C1CCN(Cc2ccc(C)cc2)CC1 | -61.2 |
| C/C(Cn1nc([N+](=O)[O-])cc1C)=N\NC(=O)COc1ccc(Cl)cc1Cl | -51.3 |
| Cc1ccc(N2C(=O)CC(N3CCN(C4CCc5ccccc5C4)CC3)C2=O)cc1 (stereo not shown) | -59 |
| CCN1CCN(c2ccc(S(=O)(=O)N3CCOCC3)cc2NC(=O)/C=C/c2ccc([N+](=O)[O-])cc2)CC1 | -50.5 |
| Cc1ccc(S(=O)(=O)Cn2nnnc2C(CC(C)C)N2CCN(C(=O)c3ccco3)CC2)cc1.Cl (stereo not shown) | 7.63 |
| CCCN1CCC(=O)N([C@H](COc2ccccc2)CC(C)C)CC1 | -48.1 |
| CC(=O)CCC(=O)NCCc1ccccc1F | 5.68 |
| Cc1ccc(N2C(=O)N(CC(=O)Nc3ccc(C)cc3C)C(=O)C2C)cc1 (stereo not shown) | 7.69 |
| COc1cc(C2C(C#N)=C(N)Oc3n[nH]c(C)c32)cc2c1OCO2 (stereo not shown) | -3.12 |
| O=C(CSc1nncn1-c1ccccc1)Nc1cc(Cl)cc(Cl)c1 | 5.88 |
| O=C(NCCN1CCOCC1)c1ccc(CS(=O)(=O)c2ccc(Br)cc2)o1 | -0.189 |
| O=C(CSc1ccc(-c2cccnc2)nn1)N1CCCCC1 | 14.1 |
| CN(C)S(=O)(=O)N1CCN(c2ccc(Cl)cc2)CC1 | 5.65 |
| COc1ccc(C(=O)C2CCCN(Cc3cccn3-c3nccs3)C2)cc1F (stereo not shown) | -91.4 |
| CC1(c2ccc(OC(F)F)cc2)NC(=O)N(CC(=O)Nc2ccccc2)C1=O (stereo not shown) | -26.2 |
| OC(CN1CCN(c2ncc(C(F)(F)F)cc2Cl)CC1)c1ccccc1 (stereo not shown) | 1.4 |
| CCOCCCN(C)C1CCN(C(=O)c2oc3ccccc3c2NC(=O)COc2ccc(F)cc2)CC1 | -85.9 |
| CC(C)c1cccc(C(C)C)c1NC(=O)CN1C(=O)NC2(CCCCCCC2)C1=O | 8.87 |
| CC1(C(=O)O)COC(c2ccc([N+](=O)[O-])cc2)OC1 (stereo not shown) | 2.26 |
